Results reported in PubChem BioAssay AID2762 (National Center for Advancing Translational Sciences (NCATS), 2010).
Records with an inconclusive call do not appear. Values without a mark were called inactive. Activity calls are given as the source filed them. Calls follow the shape of the dose curve; as a rule, active = well fitted inhibition curve with a large enough effect; inconclusive = small, poorly fitted or top-dose-only effect, or effect the other way; inactive = no such curve, though single readings can be large or run the other way.

Target: Nuclear receptor ROR-gamma (Mus musculus) (UniProt P51450)
Test: Concentration response confirmation assay for inhibitors of ROR gamma transcriptional activity
Conditions: Drosophila S2 Gal4-RORgamma UAS-luciferase, 20 h; series mostly up to 46.1 µM; activity change, negative = inhibition: at the top concentration
Text: NIH Molecular Libraries Probe Production Network [MLPCN] NIH Chemical Genomics Center [NCGC] MLPCN Grant: R03 DA026211-01 Assay Provider: Dan Littman, New York University Assay Overview: The retinoic acid-related orphan receptor (ROR) gamma is a transcription factor that has a central role in the differentiation of Th17 cells, a subset of T helper cells that secrete the inflammatory cytokines IL-17, IL-17F, and IL-22. Th17 cells have been implicated in graft versus host disease, autoimmune disease and asthma. ROR gamma is induced in naive T helper cells in the presence of TGF-beta combined with IL-6, IL-21, or IL-23, and thereafter directs the expression of the Th17 lineage cytokines. To study the mechanism of action of ROR gamma, an insect cell-based assay was screened. This Drosophila Schneider cell line was stably transfected with two vectors: a gene expressing a fusion of the Gal4 DNA binding domain and ROR gamma transactivation domain under the control of the metallothionine promoter and a Photinus luciferase reporter regulated by the Gal4 binding site enhancer, UAS. […] Small molecule inhibitors of ROR gamma activity are detected by a decrease in luciferase reporter activity.
Assay Protocol Summary: For screening, 600 cells in 4 uL/well were dispensed into white solid 1536-well plates (Grenier) using a solenoid-based dispenser. Following transfer of 23 nL compound or DMSO vehicle by a pin tool, the plates were incubated 1 hr at ambient temperature, and 1 uL/well copper sulfate (700 uM final concentration) was added. The plates were centrifuged 15 s at 1000 RPM and incubated 20 hr at ambient temperature. After addition of 1.5 uL Photinus luciferase detection reagent, the plates were incubated 10 min at ambient temperature and then read by an ViewLux (Perkin Elmer) to detect luminescence. Keywords: NIH Roadmap, MLPCN, MLI, MLSMR, qHTS, NCGC, qHTS, nuclear hormone receptor, retinoic acid-related orphan receptor, ROR gamma

Sequence of Nuclear receptor ROR-gamma (Mus musculus) (P51450 whole entry, looked up): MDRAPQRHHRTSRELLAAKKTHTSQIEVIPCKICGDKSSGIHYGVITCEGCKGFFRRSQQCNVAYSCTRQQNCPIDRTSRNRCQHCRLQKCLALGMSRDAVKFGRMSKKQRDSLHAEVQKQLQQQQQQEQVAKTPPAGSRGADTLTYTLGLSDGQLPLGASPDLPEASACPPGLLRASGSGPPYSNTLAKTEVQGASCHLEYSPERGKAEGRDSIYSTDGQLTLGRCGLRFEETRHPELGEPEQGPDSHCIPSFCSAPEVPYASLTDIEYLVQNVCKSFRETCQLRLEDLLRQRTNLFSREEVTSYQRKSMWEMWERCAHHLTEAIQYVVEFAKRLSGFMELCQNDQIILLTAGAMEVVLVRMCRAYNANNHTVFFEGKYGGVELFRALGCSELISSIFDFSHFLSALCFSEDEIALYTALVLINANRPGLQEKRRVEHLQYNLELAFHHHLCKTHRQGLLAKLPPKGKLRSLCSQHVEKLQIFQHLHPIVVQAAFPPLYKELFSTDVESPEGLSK

Question: For COc1ccc(-c2cc(C(=O)NNC3=NCCC3)c3c(C)nn(-c4ccccc4)c3n2)cc1, which Potency is on record?
Answer: The Potency was 4.45 µM (active).

Question: With CCn1nc(C)c(CN2CCC(n3nccc3NC(=O)c3ccc4c(c3)OCO4)CC2)c1C as the compound, how does the “activity change, negative = inhibition” value read?
Answer: The value was 0.701%.

Question: How did the Potency turn out when CCc1ccc(-c2nc(CSCC(=O)NC3CC3)c(C)o2)cc1 was run?
Answer: Its Potency is 3.97 µM (active).

Question: CCN1CCCc2cc(CN(CCN3CCOCC3)C(=S)Nc3ccccc3C)ccc21 was tested. Which Potency did it give?
Answer: The Potency was 9.96 µM (active).

Question: Which Potency does the source give for O=C(CCCN1C(=O)/C(=C/c2ccccc2Cl)SC1=S)NNC(=O)c1ccc(Cl)cc1Cl here?
Answer: The Potency was 1.58 µM (active).

Question: Which Potency does the source give for CNc1cc(C(F)(F)F)nc(-c2ccccn2)n1 here?
Answer: The Potency was 3.97 µM (active).

Question: Which Potency does the source give for CCOc1ncccc1C(=O)OCC(=O)Nc1ccc(-c2nc3ccc(C)cc3s2)cc1 here?
Answer: Its Potency is 0.396 µM (active).

Question: Which “activity change, negative = inhibition” value does the source give for O=C(CN1CCCCCC1)Nc1ccc(S(=O)(=O)N2CCOCC2)cc1 here?
Answer: The value was 19.2%.

Question: Which Potency does the source give for Cc1cccc(-c2ocnc2C(=O)Nc2ccccc2NC(=O)c2ccccn2)c1 here?
Answer: The Potency was 2.23 µM (active).

Question: Which Potency does the source give for O=C(CCN1C(=O)/C(=C/c2ccccc2Cl)SC1=S)N1CCCC1 here?
Answer: Its Potency is 11.2 µM (active).

Question: With C=C(C)c1cccc(C(C)(C)NC(=O)N2CCN(CC)CC2)c1 as the compound, how does the “activity change, negative = inhibition” value read?
Answer: The value was -10.7%.

Question: CC(C)(C)S(=O)(=O)c1cnc2c(-c3ccc(F)cc3)cnn2c1N was tested. Which Potency did it give?
Answer: Its Potency is 11.2 µM (active).

Question: Which Potency does the source give for Cc1ccc2nc(-c3ccc(NC(=O)COC(=O)c4ccc([N+](=O)[O-])o4)cc3)sc2c1 here?
Answer: The Potency was 0.315 µM (active).

Question: For Cc1cc(-c2ccccc2)nc(N2CCC(C(=O)NCc3ccccc3Cl)CC2)n1, which “activity change, negative = inhibition” value is on record?
Answer: The value was -6.36%.

Question: For CCN(CC(=O)NCCc1ccc(Cl)cc1)Cc1nc2ccccc2c(=O)[nH]1, which Potency is on record?
Answer: The Potency was 12.5 µM (active).

Question: With COc1ccc(C(C#N)N2N=C(C)CC2c2ccccc2)cc1 (stereo not given) as the compound, how does the “activity change, negative = inhibition” value read?
Answer: Its value is 7.28%.

Question: Which Potency does the source give for Cc1cc(C)nc(-n2nc(C)cc2NC(=O)c2ccc(F)cc2F)n1 here?
Answer: Its Potency is 0.996 µM (active).

Question: With Oc1ccccc1-c1cc(-c2ccc3c(c2)OCCO3)n[nH]1 as the compound, how does the Potency read?
Answer: Its Potency is 11.2 µM (active).

Question: COc1ccc(OC)c(/C=C2\SC(=S)N(C(C(=O)O)c3ccccc3)C2=O)c1 (stereo not given) was tested. Which “activity change, negative = inhibition” value did it give?
Answer: The value was 13.7%.

Question: With Cc1cc(C)c2[nH]c(C(=O)Nc3ccc4c(c3)OCO4)cc2c1 as the compound, how does the Potency read?
Answer: Its Potency is 0.125 µM (active).

Question: COc1ccc(/C=C/C(=O)NC(=S)NCC2CCCO2)cc1 (stereo not given) was tested. Which Potency did it give?
Answer: The Potency was 11.2 µM (active).

Question: For COc1ccc(C(=O)Nc2nc3cc4c(cc3s2)OCCO4)c(OC)c1, which Potency is on record?
Answer: Its Potency is 0.0628 µM (active).

Question: For Cc1ccc(Oc2nc(-c3ccccn3)nc3ccccc23)cc1, which Potency is on record?
Answer: Its Potency is 0.396 µM (active).

Question: With CCOC(=O)Cc1ccc(NC(=O)c2ccc(C(C)(C)C)cc2)cc1 as the compound, how does the “activity change, negative = inhibition” value read?
Answer: The value was 50.4%.

Question: O=c1c2cc(Br)ccc2[nH]c(=S)n1Cc1cccnc1 was tested. Which Potency did it give?
Answer: The Potency was 11.2 µM (active).

Question: For S=c1nc(COc2ccccc2)[nH]c2ccccc12, which Potency is on record?
Answer: Its Potency is 6.28 µM (active).

Question: CN(Cc1nc2ccccc2c(=O)[nH]1)Cc1nc2ccsc2c(=O)[nH]1 was tested. Which Potency did it give?
Answer: Its Potency is 1.41 µM (active).

Question: For COc1ccc2nc(NC(=O)c3sc4nc(C)cc(C)c4c3N)sc2c1, which Potency is on record?
Answer: Its Potency is 0.0199 µM (active).

Question: S=c1[nH]c(-c2ccc(Br)cc2)cn1CCc1ccccc1 was tested. Which Potency did it give?
Answer: The Potency was 9.96 µM (active).

Question: With Cc1cc(C)c2sc(NC(=O)c3ccc(N4C(=O)CCC4=O)cc3)nc2c1 as the compound, how does the Potency read?
Answer: Its Potency is 0.0705 µM (active).

Question: O=C(NC(=S)Nc1nc(-c2ccccc2)cs1)c1cncc(Br)c1 was tested. Which Potency did it give?
Answer: The Potency was 3.15 µM (active).

Question: Cc1cc(C)nc(-n2nc(C)cc2NC(=O)CNC(C)c2ccccc2)n1 (stereo not given) was tested. Which Potency did it give?
Answer: Its Potency is 6.28 µM (active).

Question: CCOC(=O)C(C(=O)OCC)C(C(=O)OCC)N1CCOCC1 (stereo not given) was tested. Which Potency did it give?
Answer: Its Potency is 3.15 µM (active).

Question: For Fc1cccc2sc(Nc3nnc(-c4ccco4)o3)nc12, which Potency is on record?
Answer: Its Potency is 1.99 µM (active).

Question: With COc1cccc2cc(-c3n[nH]c(=S)n3C)oc12 as the compound, how does the Potency read?
Answer: The Potency was 15.8 µM (active).

Question: For O=c1oc2c3c(nn2c2ccccc12)CCCC3, which “activity change, negative = inhibition” value is on record?
Answer: Its value is -0.931%.

Question: For CCOC(=O)c1ccc2nc(Nc3nc4ccc(F)cc4s3)sc2c1, which Potency is on record?
Answer: Its Potency is 5.6 µM (active).

Question: Cc1nn(-c2cc(C)c3ccccc3n2)c2c1C1C(C2)C1(C)C (stereo not given) was tested. Which Potency did it give?
Answer: Its Potency is 6.28 µM (active).

Question: Which “activity change, negative = inhibition” value does the source give for COc1cccc(-c2cc(C(=O)N3CCc4ccccc4C3)[nH]n2)c1 here?
Answer: Its value is 10.3%.

Question: CCOC(=O)c1sc(NC(=O)c2cc3c(s2)CCC(C)C3)nc1C (stereo not given) was tested. Which Potency did it give?
Answer: Its Potency is 0.0996 µM (active).
